Results: PubChem BioAssay AID2227 (Johns Hopkins Ion Channel Center, 2009)
The whole screen tested about 310,000 compounds, of which about 1,300 (0.42%) were called active.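 How the source made its calls: active means B-score of calcium response area above 5 SD of library B-scores, with initial fluorescence ratio within 5 SD of library; inactive means the rest.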 This excerpt belongs to a sample that is enriched for actives.

The compounds below were run against Short transient receptor potential channel 4 (Mus musculus) (UniProt Q9QUQ5) (assay: positive allosteric modulators of TRPC4, primary screen, cell-based, mouse TRPC4beta, HEK293 mu-opioid, Fluo-4 calcium (AID 2227;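 on B-score: B-score of integrated fluorescence ratio over time as area under calcium response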)). Settings: DAMGO EC20, Fluo-4 Ca2+ flux, at 10 µM; stronger effect = higher value.
Short transient receptor potential channel 4 (Mus musculus), sequence (Q9QUQ5 whole entry, looked up): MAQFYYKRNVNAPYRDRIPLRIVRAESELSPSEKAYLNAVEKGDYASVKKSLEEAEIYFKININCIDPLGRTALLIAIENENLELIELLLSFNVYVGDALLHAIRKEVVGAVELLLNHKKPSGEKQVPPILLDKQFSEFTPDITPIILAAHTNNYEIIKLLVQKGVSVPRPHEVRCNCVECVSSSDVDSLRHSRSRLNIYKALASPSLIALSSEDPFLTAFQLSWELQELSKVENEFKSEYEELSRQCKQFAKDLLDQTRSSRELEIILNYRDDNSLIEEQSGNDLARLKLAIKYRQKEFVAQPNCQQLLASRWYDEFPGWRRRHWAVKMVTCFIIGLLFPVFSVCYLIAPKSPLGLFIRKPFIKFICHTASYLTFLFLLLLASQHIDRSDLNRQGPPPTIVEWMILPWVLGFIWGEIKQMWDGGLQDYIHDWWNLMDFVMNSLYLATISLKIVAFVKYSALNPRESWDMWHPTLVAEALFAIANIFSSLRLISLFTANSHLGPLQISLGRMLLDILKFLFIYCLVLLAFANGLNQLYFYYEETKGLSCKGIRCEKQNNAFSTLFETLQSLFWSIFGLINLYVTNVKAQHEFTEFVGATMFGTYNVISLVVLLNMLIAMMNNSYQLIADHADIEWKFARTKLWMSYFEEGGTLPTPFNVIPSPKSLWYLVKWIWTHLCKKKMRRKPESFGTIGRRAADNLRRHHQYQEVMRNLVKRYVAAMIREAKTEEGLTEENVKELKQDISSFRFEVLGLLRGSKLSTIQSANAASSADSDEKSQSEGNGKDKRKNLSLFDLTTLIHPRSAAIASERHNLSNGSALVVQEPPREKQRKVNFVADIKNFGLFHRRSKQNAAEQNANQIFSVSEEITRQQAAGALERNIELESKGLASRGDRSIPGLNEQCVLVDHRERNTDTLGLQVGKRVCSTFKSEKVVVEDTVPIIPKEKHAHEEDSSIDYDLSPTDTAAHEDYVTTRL
In the case of `O=C(CN1CCN(Cc2ccccc2)CC1)Nc1ccc(F)c(F)c1`, the B-score is reported as “inactive”. With `Cc1ccc(CN2CCN(/N=C/c3cccnc3)CC2)c(C)c1` the B-score was 12 (active). For `O=C(c1ccco1)N1CCN(C(=O)C2CCCN(S(=O)(=O)c3cccc4nsnc34)C2)CC1` (configuration not stated), the B-score was “inactive”. In the case of `O=C(NCC(=O)N1CCN(c2ncc(C(F)(F)F)cc2Cl)CC1)c1ccc(Br)o1`, the B-score is reported as “inactive”. With `O=c1c2ccccc2oc2nc3n(c(=O)c12)CCCS3` the B-score was “inactive”. With `C=CCc1cccc2cc(C(=O)OCC)c(=O)oc12` the B-score was “inactive”. With `COc1cc(CCC(=O)Nc2ccncc2Cl)cc(OC)c1OC` the B-score was “inactive”. With `CCCCCOc1ccc(CSC2=NCCN2)cc1[N+](=O)[O-]` the B-score was “inactive”. For `CC(Sc1nn(-c2ccc(Cl)cc2)c(=S)s1)C(=O)NCC1CCCO1` (configuration not stated), the B-score was “inactive”. In the case of `CCOC(=O)C(CC)/C(C)=N\NC(=O)c1cccc(C)c1` (configuration not stated), the B-score is reported as “inactive”. For `Cc1ccccc1C(CC(=O)c1cccs1)C(C#N)C#N` (configuration not stated), the B-score was “inactive”. `COC(=O)c1cc(C(=O)OCC(=O)Nc2cc(C)on2)cc([N+](=O)[O-])c1` was tested, and the B-score was “inactive”. In the case of `COC(=O)C(C)Sc1nc2c(c(=O)n(C)c(=O)n2C)n1Cc1cccc(C)c1` (configuration not stated), the B-score is reported as “inactive”. `O=C(/C=C/c1ccc(OCc2c(F)cccc2Cl)cc1)N1CCOCC1` was tested, and the B-score was “inactive”. For `O=C1/C(=C\c2cccnc2)CN(Cc2ccccc2)C/C1=C\c1cccnc1`, the B-score was “inactive”. With `COC(=O)c1c(NC(=O)CN2CCN(S(=O)(=O)c3ccccc3[N+](=O)[O-])CC2)sc2c1CCC(C)C2` (configuration not stated) the B-score was “inactive”. `CC(=N\NC(=O)c1cc(Br)ccc1O)/C(=N/O)C(=O)Nc1ccccc1` was tested, and the B-score was “inactive”. In the case of `CCCCCCCNc1nc(Cl)nc(NCCO)n1`, the B-score is reported as “inactive”. `COc1cc(S(=O)(=O)Nc2ncn[nH]2)ccc1Cl` was tested, and the B-score was “inactive”. For `CCOC(=O)c1cc2cc3ccccc3cc2oc1=O`, the B-score was 13 (active). `Oc1c(Br)cccc1/C=N/Nc1c(F)c(F)c(F)c(F)c1F` was tested, and the B-score was 11 (active). In the case of `COc1ccc(N2CC(C(=O)NCCN3C(=O)S/C(=C\c4cccnc4)C3=O)CC2=O)c(OC)c1` (configuration not stated), the B-score is reported as “inactive”. For `C=CCN(Cc1nc(-c2cc(OC)c3c(c2)OCO3)oc1C)C1CCS(=O)(=O)C1` (configuration not stated), the B-score was “inactive”. `O=C(NNC(=O)C1C2CCC(C2)C1C(=O)O)c1ccc(Cl)cc1` (configuration not stated) was tested, and the B-score was “inactive”. With `Cc1nn(CC(=O)Nc2ccc(N(C)C)cc2)c(C)c1[N+](=O)[O-]` the B-score was “inactive”. In the case of `CC(C)c1c(C(=O)N/N=C/c2ccc(-c3ccccc3)cc2)nnn1-c1nonc1N`, the B-score is reported as “inactive”. With `Cc1ccc(NC(=O)Cc2nnc(SCC(=O)Nc3nncs3)n2C)cc1` the B-score was “inactive”. In the case of `CC(=O)c1ccc(N2CCN(S(=O)(=O)c3ccc4c(c3)CC(=O)N4C)CC2)cc1`, the B-score is reported as “inactive”. For `NC(=O)C1=C[C@@H](c2csc3ccccc23)C[C@@H](OCc2ccc(CO)cc2)O1`, the B-score was “inactive”. For `Cc1cccc(CN2CCC(CNC(=O)Nc3ccc(F)c(Cl)c3)CC2)c1`, the B-score was “inactive”. `CCn1c(O)c(N=NC(=O)c2cccc(S(=O)(=O)N3CCCCC3)c2)c2ccccc21` was tested, and the B-score was 15 (active). `CN1CCN(CCCCOc2cccc3ccccc23)CC1` was tested, and the B-score was “inactive”. `CCc1ccc2c(c1)C1(NN=C(c3ccccc3)S1)C(=O)N2` (configuration not stated) was tested, and the B-score was 11 (active). For `Oc1cccc(/C=N/Nc2ccc(Cl)nn2)c1O`, the B-score was “inactive”. With `Cc1cccn2c(=O)c(/C=C(\C#N)S(=O)(=O)c3ccc(Cl)cc3)c(N3CCC(C(N)=O)CC3)nc12` the B-score was “inactive”. `Brc1ccccc1/C=N/Nc1nc2ccccc2o1` was tested, and the B-score was “inactive”. In the case of `COCCN(CCOC)S(=O)(=O)c1ccc(/C(O)=C(\C#N)c2nc3ccccc3[nH]2)cc1`, the B-score is reported as 11 (active). For `C=CCc1cc(C)ccc1OCCCn1ccnc1`, the B-score was “inactive”. In the case of `COc1cc(NC(=O)NCC2CCN(Cc3ccc(C)cc3)CC2)cc(OC)c1OC`, the B-score is reported as “inactive”. With `Cc1sc2nc(SCC(N)=O)n(C)c(=O)c2c1C` the B-score was 29 (active). With `Cc1ccc(-c2nnn(CC(=O)N(CCO)C(C(=O)NC(C)(C)C)c3ccncc3)n2)cc1` (configuration not stated) the B-score was 10 (active). In the case of `CC(OC(=O)CCCc1c[nH]c2ccccc12)C(=O)Nc1ccc(S(N)(=O)=O)cc1` (configuration not stated), the B-score is reported as “inactive”. For `O=C(Nc1cccc(Cl)c1N1CCOCC1)c1ccc2c(c1)OCCO2`, the B-score was “inactive”. `Cc1ccc(C)c(CN2CCC(CNC(=O)Nc3ccc(C)c(F)c3)CC2)c1` was tested, and the B-score was 10 (active). For `COc1ccccc1C1C2=C(COC2=O)Nc2cc3c(cc21)OCO3` (configuration not stated), the B-score was “inactive”. `Cc1cc(-n2nc(C)cc2C)n2nc(C)c(-c3ccccc3)c2n1` was tested, and the B-score was “inactive”. With `COc1ccc(S(=O)(=O)n2cnc3ccccc32)c(C)c1` the B-score was “inactive”. With `CN(C)CCOCCOc1ccc(Cl)c2ccccc12` the B-score was “inactive”. For `Cc1c(NC(=O)C(=O)N/N=C/c2cccs2)c(=O)n(-c2ccccc2)n1C`, the B-score was “inactive”. With `CCOC(=O)C1=C(c2ccc(OC)cc2)C(=O)c2ccccc2C1=O` the B-score was “inactive”. With `COCCCNC(=O)/C=C/c1ccc(OCc2c(F)cccc2Cl)cc1` the B-score was “inactive”. For `COC(=O)Cc1csc(/N=C/c2c(O)n(-c3cccc(C(F)(F)F)c3)c(=O)c3ccccc23)n1`, the B-score was “inactive”. With `C=C(C)COc1ccc(-c2ncncc2-c2ccc(OC)cc2)c(O)c1` the B-score was “inactive”. With `CCCCn1c(N)c(N(CC(C)C)C(=O)c2cccc(S(=O)(=O)N3CC(C)OC(C)C3)c2)c(=O)[nH]c1=O` (configuration not stated) the B-score was “inactive”. In the case of `Cc1cc(/C=N/n2cnnc2)c(C)n1-c1ccc2ncccc2c1`, the B-score is reported as “inactive”. With `O=S(=O)(c1ccc(F)cc1)N1CCN(Cc2ccccc2C(F)(F)F)CC1` the B-score was 11 (active). With `Cc1cccc(Cn2c(SCCO)nc3c2c(=O)n(C)c(=O)n3C)c1` the B-score was “inactive”. `OC(CNCC1CCCO1)Cn1c2ccc(Br)cc2c2cc(Br)ccc21` (configuration not stated) was tested, and the B-score was 17 (active). With `FC(F)(F)COc1nc(N2CCCCC2)nc(N2CCNCC2)n1` the B-score was 27 (active). `CCOC(=O)N1CCN(CCC(=O)Nc2ccccc2)CC1` was tested, and the B-score was “inactive”. For `CC(=O)c1ccccc1OCc1ccc(C(=O)c2ccccc2)cc1`, the B-score was “inactive”. `ONC(=Nc1ccccc1)c1ccccc1Cl` was tested, and the B-score was “inactive”. `Cc1ccc(/C=N/NC(=S)NC2CCCCC2)o1` was tested, and the B-score was 35 (active). With `CCOc1ccc(Nc2nc(Cc3nnc(SCC(=O)NC4CCCC4)n3C)cs2)cc1` the B-score was “inactive”. With `CN(C)CCCN(Cc1cc2cc3c(cc2[nH]c1=O)OCCO3)C(=O)NC1CCCCC1` the B-score was “inactive”. With `O=C(CN1CCN(C(=O)c2ccco2)CC1)Nc1ccc2c(c1)OCO2` the B-score was “inactive”. For `COc1cc(C(=O)N2CCN(C)CC2)cc(OC)c1OC`, the B-score was “inactive”.
